NS1 inh: influenza NS1 inhibition | 270,000 tested, 0.4% active | Potency, µM (series often up to 46.1 µM); note: actives are rising curves; nearly all actives have a fitted effect of over 50% in size
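OD600 was taken as the measure of yeast growth restored by compound in an NS1-expressing S. cerevisiae strain. Cells had been washed out of glucose medium and diluted 1:100 into galactose -URA medium, pH 6.0.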
CHX counter: affects cycloheximide protein synthesis inhibition readout, counter-screen | cell reporter, cycloheximide protein synthesis inhibition counterscreen | max response, % | 300,000 tested, 12% active | AID 2314; in the data active = max response mostly above about 13%, no sharp cut-off; inactive = mostly below about 14%; note: read at 38.3 µM for the half of the compounds with a filed dose
SARS PLP yeast: SARS-CoV PLP inhibition in yeast; S. cerevisiae expressing SARS-CoV PLpro, growth rescue; 330,000 tested, 0.19% active; Potency, µM (doses to about 32.9 µM), most hits filed as activators; note: nearly all actives have a fitted effect of over 55% in size
Pf growth 48h: P. falciparum growth inhibition at 48 hours (one generation); P. falciparum luciferase growth in erythrocytes, 48 h; Potency, µM (titrated, usually from 28.7 µM), actives largely listed as inhibitors; 310,000 tested, 5.9% active; AID 504832; active = well fitted inhibition curve with a large enough effect; inconclusive = small, poorly fitted or top-dose-only effect, or another doubt; inactive = no such curve, though single readings can be large or run the other way
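Luciferase-expressing parasites in RBCs, 2% Hct / 0.1% parasitemia final; RPMI 1640 + 0.5% Albumax; 37 C, 5% CO2, one generation; luminescence read-out, lower signal = inhibition.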
Shiga inhibitor: blocks Shiga toxin action in Vero cells | Vero cells, Shiga toxin protein synthesis inhibition reporter | 290,000 tested, 9.2% active | inhibition, % at 38.7 µM; in the data active = inhibition mostly above about 28%, no sharp cut-off; inactive = mostly below about 43%
Pf growth 96h: P. falciparum growth inhibition at 96 hours; P. falciparum luciferase reporter growth, 96 h; Potency, µM (highest dose often 28.7 µM), actives largely listed as inhibitors; 320,000 tested, 6.9% active; AID 504834; active = well fitted inhibition curve with a large enough effect; inconclusive = small, poorly fitted or top-dose-only effect, or another doubt; inactive = no such curve, though single readings can be large or run the other way
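96 h incubation, 37 C, 5% CO2, of luciferase-reporter P. falciparum-infected RBCs (2% hematocrit, 0.05% parasitemia final) with test compounds; endpoint luminescence.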
Hits are given with their value; . = inactive; ? = inconclusive; / = no result shown; + = active, no number; [ ] = dose if it differs, or a comment. Rows were chosen to be rich in hits. Some 21% of all compounds tested hit in one or more screens of this group. Unless noted, calls come from the whole dose curve.

SMILES | NS1 inh | CHX counter | SARS PLP yeast | Pf growth 48h | Shiga inhibitor | Pf growth 96h
CCCOC(=O)c1cc(NC(=O)/C=C/c2ccccc2)ccc1O | . | 17 | . | ? | 74 | 10µM
CCOC(=O)CSc1nnc(CSc2nc3ccccc3s2)n1C | . | . | . | . | . | .
CCCCNC(=O)Nc1nc2ccccc2s1 | / | . | . | . | 71 | .
O=C(NCN1C(=O)C2C3C=CC(C3)C2C1=O)Nc1nccs1 (stereo not drawn) | . | . | . | . | . | /
O=C(NNC(=S)Nc1ccccc1Cl)c1ccccc1Cl | . | . | . | . | . | ?
N#Cc1ccccc1S(=O)(=O)Nc1ccc2c(c1)OCCO2 | . | . | . | . | . | ?
Cc1cccc(-n2c(CNC(=O)c3ccc(S(=O)(=O)N(C)C)cc3)nnc2SCC(=O)Nc2ccc(F)cc2)c1 | . | . | . | 12µM | . | ?
O=C(CCCC(=O)N1CCc2ccccc21)N1CCc2ccccc21 | . | . | . | . | . | .
COc1cc(NC(=O)C(C)Oc2ccccc2)c(OC)cc1NC(=O)c1ccccc1 (stereo not drawn) | . | . | . | 10.4µM | . | ?
CCOc1ccc(CN2CCC(n3nccc3NC(=O)CCCc3ccccc3)CC2)cc1 | . | . | . | ? | . | .
O=C(c1cnn2c(C(F)(F)F)cc(-c3cccs3)nc12)N1CCCC1 | . | . | . | . | . | .
Cc1nc2c(C(=O)NCc3ccccc3Cl)c[nH]n2c(=O)c1Cl | . | . | . | . | . | .
CC(C)(C)C(=O)O/N=C(\N)c1ccc(Br)cc1 | . | . | . | . | . | .
Cc1cccc(-c2ccc(-c3cc(=O)oc4cc(C)cc(C)c34)cc2)c1 | / | . | / | / | . | /
CCN(CC)c1ncnc2c1ncn2Cc1c(Cl)cccc1Cl | . | . | . | ? | . | .
COc1ccc(/C=C/c2nc3ccccc3n2Cc2ccc(OC)c(OC)c2)cc1 | . | 70 | . | . | 57 | .
Cc1ccc(NC(=O)c2cnn(-c3ccccc3)c2C)c(C)c1 | . | 38 | . | . | . | .
CCOC(=O)C1CCCN(C(=O)CSCc2ccccc2)C1 (stereo not drawn) | . | 44 | . | . | 52 | ?
O=[N+]([O-])c1ccc(COc2ccc(-c3[nH]ncc3-c3ccc(Cl)cc3)c(O)c2)cc1 | . | . | . | 2.33µM | . | ?
O=C(O)c1ccccc1NN=C1CCCCC1 | . | 56.8 | . | . | 109.6 | .
C/C(Cn1nnc([N+](=O)[O-])n1)=N\NC(=O)c1ccc(Cl)c(Cl)c1 | . | . | . | ? | . | ?
CC(C)(CC(=O)O)CC(=O)Nc1ccc(Oc2ccc(C(C)(C)C)cc2)nc1 | . | . | . | . | . | .
O=C(Cc1ccccc1)NNC(=O)Nc1ccccc1 | . | . | . | . | . | .
CC(=O)c1c(O)c(C)c(O)c2c1OC1=CC(=O)C(C(C)=O)C(=O)[C@@]12C (stereo partly drawn) | . | . | . | . | . | .
CC(C)COc1ccc(/C(O)=C2/C(=O)C(=O)N(CCN(C)C)C2c2ccncc2)cc1 (stereo not drawn) | . | . | . | . | . | .
SMILES | NS1 inh | CHX counter | SARS PLP yeast | Pf growth 48h | Shiga inhibitor | Pf growth 96h
Clc1ccc(OCC#CCN2CCCC2)cc1 | . | 23.1 | . | . | 61.2 | .
COc1cc(NC(=O)c2ccno2)cc(C(=O)Nc2cccc(C(F)(F)F)c2)c1 | . | . | . | ? | . | ?
C/C(N)=C(/C#N)C(=O)CSc1nnc(-c2ccc(OC(F)F)cc2)o1 | . | 35 | . | . | 99 | ?
CC(=O)N1CCOc2ccc(S(=O)(=O)N3CCCC(C)C3)cc21 (stereo not drawn) | . | . | . | . | . | 11.7µM
Cc1ccc(C(=O)OCC(=O)NC2CC2)s1 | / | / | . | / | / | /
COc1ccc(-c2oc3cccnc3c2/C=C/c2ccc(OC)c(OC)c2)cc1 | ? | 9.9 | . | ? | . | 12µM
COCc1cc(C)nc(OCC(=O)N/N=C/c2ccc(-c3cc([N+](=O)[O-])ccc3C)o2)c1C#N | . | . | . | . | . | .
COc1cccc(-n2cc3c(=O)n(C)c(=O)n(C)c3c2)c1 | . | 24 | . | . | . | .[5.75 µM]
N#C/C(=C(/O)CN1CCOCC1)c1nc(-c2ccccc2)cs1 | . | . | . | / | . | ?
c1ccc2c[n+](CCCC[n+]3ccc4ccccc4c3)ccc2c1 | . | / | / | / | / | /
CCOC(=O)C1=C(C)N=C2c3ccccc3C(=O)C2C1c1ccc(Cl)cc1 (stereo not drawn) | . | . | . | 10µM | . | 10µM
Cc1noc(C(=O)Nc2ccc3c(c2)OCO3)c1Cl | . | 36.8 | . | . | 78.7 | .
Cc1cccc(/C=N/c2sc3c(c2C(=O)OC(C)(C)C)CCN(C)C3)c1O | . | . | . | ? | . | 1.85µM
CCCOC(=O)c1ccc(NC(=O)/C=C/c2cccs2)cc1 | . | 33 | . | ? | 73 | .
O=C(N/N=C/c1ccsc1)c1ccc2c(c1)OCO2 | / | / | . | . | / | .
Cc1ccc(C(=O)Nc2sc3c(c2C#N)CCCCC3)cc1C | . | 24 | . | . | 43 | .
CN(C)CCNc1ncnc2c1cnn2-c1ccc(Cl)cc1 | . | 30.0 | . | / | . | ?
Cc1ccc(C)c(NC(=S)NC(NC(=O)Cc2cccc3ccccc23)C(Cl)(Cl)Cl)c1 (stereo not drawn) | . | . | . | / | . | 2.6µM
Cc1nc(-c2ccccc2)sc1C(N)=O | . | . | . | . | . | .
COc1cc(-c2nc3n(n2)C(c2ccc(F)cc2)C2=C(CCCC2=O)N3)cc(OC)c1OC (stereo not drawn) | . | . | . | 5.2µM | . | .
COc1cccc(Oc2cn[nH]c2-c2ccc(OC)cc2O)c1 | . | . | . | 8.3µM | . | /
O=C(Nc1nc2ccccc2s1)c1cnccn1 | . | 31.5 | . | / | 53.2 | .
C/C(=N\Nc1ccccn1)c1cccs1 | / | 46.1 | . | . | 93.1 | .
COc1ccc(-c2[nH]c(-c3ccccc3)nc2SCC(=O)NCc2ccco2)cc1OC | . | . | . | / | . | 1.04µM
COC(=O)c1ccc(CNC(=O)CCc2c[nH]c3ccccc23)cc1 | . | . | . | . | . | .
SMILES | NS1 inh | CHX counter | SARS PLP yeast | Pf growth 48h | Shiga inhibitor | Pf growth 96h
CCCCN(C)C1CCN(C(=S)Nc2cccc(SC)c2)CC1 | / | . | . | . | . | ?
O=C(NC1CCN(Cc2ccccc2)CC1)c1ccccc1NS(=O)(=O)c1ccc(F)cc1 | / | / | . | / | / | /
Cc1ccc2nc(N(CCN(C)C)C(=O)c3cc(Cl)sc3Cl)sc2c1 | . | 22 | . | . | 33 | .
Cc1ccc(/C(O)=C2/C(=O)C(=O)N(c3ccccn3)C2c2ccc(F)cc2)cc1 (stereo not drawn) | . | 19 | . | . | . | .
O=C(N/N=C/c1cc(Br)cs1)c1c[nH]c2ccccc12 | . | 44.2 | . | ? | 62.4 | ?
Nc1ccc2c(c1)COc1ccccc1O2 | . | 16 | . | . | 88 | .
COc1cccc(OC)c1C(=O)Nc1ccc(CN2CCCCC2)cc1 | . | . | . | . | . | ?

Screening results: PubChem, National Center for Advancing Translational Sciences (NCATS)
